tim10-1 inh = tim10-1 yeast growth inhibition. 2.2% of 330,000 active. inhibition, % at 20 µM. S. cerevisiae tim10-1 ts strain growth, BacTiter-Glo, 24 h. AID 463190;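 active means inhibition of at least 40%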;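 further: mutant grown at 25 °C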
NALP3 yeast inh = blocks the NALP3 inflammasome reconstituted in yeast; Yeast reconstituted NLRP3/ASC/caspase-1, beta-gal luminescence, 24 h; inhibition, % at 10 µM; 0.39% of 330,000 active;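 active means inhibition of 50% or more; inactive means inhibition below 50%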
TIM10 inh = inhibits growth of TIM10 yeast strain; S. cerevisiae TIM10 strain growth, BacTiter-Glo luminescence, 24 h; inhibition, % at 10 µM; 1.4% of 330,000 active; AID 463195;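 active means inhibition of 40% or more at the single tested concentration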;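 further: wild-type TIM10 isogenic control strain grown at permissive 25 °C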
SKKanGAS inh = inhibitors of SKKanGAS S. pyogenes growth in kanamycin (SK-promoter or general growth effect) | AID 1662 | 1.3% of 300,000 active | BacTiter-Glo, 6 h | inhibition, % at 7.5 µM;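 active means mean replicate score, as percent of positive control median, at least 50; inconclusive means mean below 50 but one replicate at or above 50; inactive means mean and every replicate below 50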;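 further: strain carries kanamycin resistance gene driven by streptokinase promoter and grows in 40 µg/ml kanamycin; loss of luminescence reflects streptokinase promoter inhibition or plain growth inhibition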
tim23-1 inh = inhibits growth of tim23-1 mutant yeast; 1.3% of 330,000 active; S. cerevisiae tim23-1 growth, BacTiter-Glo luminescence, 24 h; inhibition, % at 20 µM; AID 463212;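 active means growth inhibition of the mutant yeast at or above 50%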;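 further: temperature-sensitive mutant grown at 25 °C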
PfHsp90 set2 = reduces growth (ATP signal) of yeast expressing P. falciparum Hsp90. 0.32% of 310,000 active. AID 504621. inhibition, % at 9.4 µM. S. cerevisiae expressing PfHsp90, BacTiter-Glo ATP, 48 h; yeast lacking PDR1 and PDR3 efflux regulators;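 active means every replicate shows inhibition above about 80%, whatever the replicate mean, limit read from the data; inconclusive means mean inhibition reaches the set limit but some replicate falls short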
Large screens that a line does not name were inactive. Only some compounds are listed: those with a hit (about 4.6% of all), similar ones and a draw of the others.

N#Cc1c(Nc2cccc(F)c2)sc2c(O)cc(=O)[nH]c12	SKKanGAS inh 112.5
O=C(NP(=O)(N1CCCC1)N1CCCC1)C1=C(N2CCOCC2)/C(=C/c2cccc([N+](=O)[O-])c2)CC1	none
COc1cccc(CC2(CO)CCN(Cc3cccn3-c3cccnc3)CC2)c1	none
O=C(N/N=C/c1cc(Br)cc(Br)c1O)c1cccc(S(=O)(=O)N2CCOCC2)c1	SKKanGAS inh 107.3
CC(=O)Nc1ccc(NC(=O)c2nc(S(=O)(=O)Cc3ccccc3)ncc2Cl)cc1	none
Cc1ccc(-c2csc3nc[nH]c(=S)c23)cc1C	SKKanGAS inh 93
COc1ccc2c(n1)Sc1nc3ccccc3nc1N2	PfHsp90 set2 89 (no result: tim10-1 inh, NALP3 yeast inh, TIM10 inh, tim23-1 inh)
CCC(C)c1ccccc1NS(=O)(=O)c1cnn(CC)c1 (configuration not stated)	SKKanGAS inh 53
CC(C)C(=O)NC(c1ccccc1)c1cc([N+](=O)[O-])c2cccnc2c1O (configuration not stated)	SKKanGAS inh 84.2
COc1ccc(C(C(=O)NC2CCCCC2)N(C(=O)CCl)c2ccc(Cl)cc2)cc1 (configuration not stated)	none
Clc1ccc(-c2nnc3sc(-c4ccc(Br)o4)nn23)cc1	none (no result: SKKanGAS inh)
Cc1ccc(C)c(NC(=O)CN2C(=O)COc3ccc(S(=O)(=O)N4CCCC4)cc32)c1	none
O=C(NNc1nc(-c2ccccc2)cs1)c1cccs1	none (no result: PfHsp90 set2)
N#Cc1c(-c2ccccc2)c(-c2ccccc2)nn(CC(=O)NNC(=O)Nc2ccc(Cl)c(Cl)c2)c1=O	SKKanGAS inh 62.5
O=C(N/N=C/c1cc(Br)cc([N+](=O)[O-])c1O)c1ccc(NC(=O)c2ccc(F)cc2)cc1	SKKanGAS inh 59
Cc1ccc(C(=O)Nc2nc(-c3cccnc3)cs2)o1	none
NC(=O)C1CCN(C(=O)CCC(=O)c2ccc(Br)cc2)CC1	none
O=C(O)c1ccc(N/N=C/c2ccc(-c3ccc(Cl)cc3Cl)o2)cc1	SKKanGAS inh 84.5
CC1=C(C(=O)OCc2ccccc2)N2C(=O)[C@@H](NC(=O)COc3ccccc3)[C@H]2SC1	none
O=C(N/N=C/c1c(O)n(-c2ccccc2Cl)c(=O)c2ccccc12)C1COc2ccccc2O1 (configuration not stated)	SKKanGAS inh 79
Cc1[nH]c2ccccc2c1/C=N/Nc1ccc([N+](=O)[O-])cc1S(=O)(=O)Nc1ccc(Cl)cc1	SKKanGAS inh 101.9
Cc1cc(CN2CCC(n3nccc3NC(=O)c3ccccc3Cl)CC2)cc(C)c1O	none
Nc1ccc(Nc2ccccc2N)cc1	none (no result: SKKanGAS inh)
O=C(N/N=C/c1c[nH]c2ccccc12)c1[nH]c2ccc(Br)cc2c1-c1ccccc1	SKKanGAS inh 72.7 (no result: tim10-1 inh, NALP3 yeast inh, TIM10 inh, tim23-1 inh)
O=C(CC1SC(=O)N(c2ccccc2)C1=O)Nc1ccccc1 (configuration not stated)	none
CCn1c(CNc2ccc(Cl)cc2)nnc1SCc1ccccc1	PfHsp90 set2 92.5
COc1cccc(-c2cc(C(F)(F)F)nc(N3CCCCC3)n2)c1	SKKanGAS inh 57.5 (no result: PfHsp90 set2)
COc1ccc(CC(=O)NCc2nc(-c3ccccc3)no2)cc1	none (no result: PfHsp90 set2)
CN(C)CCNC=C(C(=O)Nc1ccc(Cl)cc1Cl)C(=O)Nc1ccc(Cl)cc1Cl	SKKanGAS inh 55.5 (no result: PfHsp90 set2)
O=C(O)CSc1nnc(-c2ccc(Cl)cc2Cl)n1-c1ccc(Cl)cc1	none
CN1C(=O)[C@@H]2[C@H](C1=O)[C@@H]1C(=O)Nc3ccccc3C(=O)N1[C@@H]2c1cccc(Br)c1	none
CC1=CN2C(=N)/C(=C/c3ccc([N+](=O)[O-])o3)C(=O)N=C2S1	PfHsp90 set2 97 (no result: tim10-1 inh, NALP3 yeast inh, TIM10 inh, tim23-1 inh)
Clc1ccc(-c2nnc3sc(-c4ccc(Br)o4)nn23)c(Cl)c1	none
O=C(c1ccccc1)c1cc2ccc(O)cc2oc1=O	SKKanGAS inh 62
Oc1ccccc1Oc1c(F)c(F)nc(N2CCCC2)c1F	none
O=C1Nc2ccccc2/C1=C/c1cnc(-c2ccccc2)[nH]1	none
COc1cccc2[nH]c3c(N4CC(C)CC(C)C4)ncnc3c12 (configuration not stated)	none (no result: PfHsp90 set2)
Cc1ccccc1C(=O)N/N=C1/SCC(=O)N1Cc1ccccc1	none
COc1ccccc1C(=O)Nc1ccc(C(=O)Nc2ccccc2C(=O)O)cc1	SKKanGAS inh 49.8
COc1ccc(/C=C/C(=O)CCC(=O)O)cc1	none
CC(C)(C)c1cc(C(=O)NNc2cc(C(F)(F)F)ccc2Cl)n(Cc2ccccc2)n1	SKKanGAS inh 99.1
CC/C(=N/NC(=O)c1ccccc1O)c1c(C)[nH]n(-c2ccccc2)c1=O	SKKanGAS inh 95
O=C(O)c1ccc(N/N=C/c2ccc(-c3cc(Cl)ccc3Cl)o2)cc1	SKKanGAS inh 75.9
CCN(c1ccccc1)S(=O)(=O)c1ccc(C(=O)Nc2nnc(C3CC3)o2)cc1	SKKanGAS inh 77.7
Cc1ccc2nc(N/N=C/c3ccccc3F)nc(-c3ccccc3)c2c1	SKKanGAS inh 106.4
CCc1ccc(-c2cc(C)no2)cc1S(=O)(=O)NCCCN1CCN(c2ccccc2)CC1	none
Cc1cc(C)nc(-n2nc(C)cc2NC(=O)CNCc2ccccc2)n1	none (no result: PfHsp90 set2)
CCN(CC)c1ccc(S(=O)(=O)N2CCCCC2)cc1NC(=O)CN1C(=O)NC2(CCCC2)C1=O	none
CCCCC(=O)NC(c1ccco1)c1cc(Cl)c2cccnc2c1O (configuration not stated)	SKKanGAS inh 51.7, PfHsp90 set2 105.3
CCOC(=O)c1cnn(-c2nc3c(C)cccc3s2)c1C(F)(F)F	SKKanGAS inh 87.5
CC1COc2c(N3CCN(C)CC3)c(F)cc3c(=O)c(C(=O)O)cn1c23 (configuration not stated)	SKKanGAS inh 95.1
CCc1ccccc1Oc1coc2cc(O)ccc2c1=O	none
O=C(COc1ccccc1)Nc1nnc(-c2ccccc2Cl)o1	SKKanGAS inh 52.8
CCOC(=O)OC(C)OC(=O)[C@@H]1N2C(=O)[C@@H](NC(=O)[C@H](N)c3ccccc3)[C@H]2SC1(C)C (some centres not stated)	none (no result: SKKanGAS inh)
O=C(N/N=C/c1cc(Cl)cc([N+](=O)[O-])c1O)NC12CC3CC(CC(C3)C1)C2	SKKanGAS inh 50.3
O=C1c2ccccc2C(=O)c2c1ccc1c(=O)n(-c3ccccc3)[nH]c21	none

Source: PubChem BioAssay (several laboratories)
